PubChem BioAssay AID694 (Emory University Molecular Libraries Screening Center, 2007)
The whole screen tested about 1,300 compounds, of which about 25 (2%) were called active. How the calls were made is not given here. This excerpt belongs to a sample that is enriched for actives.

Biological target: Estrogen receptor (Homo sapiens) (UniProt P03372)
Assay: blockers of coactivator recruitment to ERα – biochemical, LOPAC library, TR-FRET, primary screen (AID 694);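 further: receptor was agonist-bound with estradiol present during the assay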
Conditions: TR-FRET ERalpha-coactivator peptide binding, stronger effect = higher value

Sequence of Estrogen receptor (Homo sapiens) (P03372 whole entry, looked up): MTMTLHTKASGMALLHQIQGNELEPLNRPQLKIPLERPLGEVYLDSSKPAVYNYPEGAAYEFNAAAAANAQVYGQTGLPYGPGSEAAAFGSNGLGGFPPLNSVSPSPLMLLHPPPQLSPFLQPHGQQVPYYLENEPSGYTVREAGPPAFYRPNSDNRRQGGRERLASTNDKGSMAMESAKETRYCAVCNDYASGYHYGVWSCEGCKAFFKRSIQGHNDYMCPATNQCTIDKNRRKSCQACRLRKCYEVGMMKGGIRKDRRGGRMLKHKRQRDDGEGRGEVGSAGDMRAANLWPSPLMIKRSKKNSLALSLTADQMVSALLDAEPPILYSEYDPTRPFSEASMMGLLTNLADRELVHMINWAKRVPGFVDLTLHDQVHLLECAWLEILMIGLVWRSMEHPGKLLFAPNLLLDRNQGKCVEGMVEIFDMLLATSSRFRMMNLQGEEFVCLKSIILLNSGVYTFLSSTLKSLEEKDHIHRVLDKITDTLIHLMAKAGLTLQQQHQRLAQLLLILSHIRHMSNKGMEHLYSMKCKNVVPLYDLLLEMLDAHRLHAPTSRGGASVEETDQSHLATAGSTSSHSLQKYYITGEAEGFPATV

| Compound | inhibition (at 45 µM) | inhibition (inhibition, at 15 µM) [%] |
| --- | --- | --- |
| CO[C@H]1CC=C2CCN3CCC4=C(CC(=O)OC4)[C@]23C1 | -3.26% (inactive) | 3.57 |
| C=CCN1CCC2(C)c3cc(O)ccc3CC1C2C (stereo not given) | -11.9% (inactive) | -3.04 |
| NC(Cc1cc(O)c(O)cc1O)C(=O)O (stereo not given) | 100% [fluorescence artefact?] (active) | 100 |
| CCCN(CCC)C1CCc2ccc(O)cc2C1 (stereo not given) | -3.18% (inactive) | 3.52 |
| COC(=O)c1cc2c(cn1)[nH]c1ccccc12 | -2.45% (inactive) | 2.65 |
| C[C@@H]1O[C@H](C[N+](C)(C)C)CS1 | -6.11% (inactive) | 5.81 |
| CN1C[C@@H](CS(=O)(=O)N(C)C)C[C@@H]2c3cccc4c3c(cn4C)C[C@H]21 | -2.14% (inactive) | -2.21 |
| Cc1o[nH]c(=O)c1CC(N)C(=O)O (stereo not given) | -4.5% (inactive) | -1.59 |
| O=[N+]([O-])c1ccc(O[C@@H]2O[C@H](CO)[C@@H](O)[C@H](O)[C@H]2F)c([N+](=O)[O-])c1 | -0.11% (inactive) | 6.88 |
| CN(N=O)c1cc(O)ccc1O | 98.6% [fluorescence artefact?] (active) | 95.4 |
| CC[C@@H](CO)NC(=O)[C@@H]1C=C2c3cccc4[nH]cc(c34)C[C@H]2N(C)C1 | 6.08% (inactive) | 0.61 |
| c1ccc2c(N3CCNCC3)cccc2c1 | -1.45% (inactive) | 2.78 |
| N[C@@H](CCl)C(=O)O | -9.05% (inactive) | -4.18 |
| N[C@@H](Cn1cc(I)c(=O)[nH]c1=O)C(=O)O | 0.52% (inactive) | 3.65 |
| CN(N=O)c1ccc(O)c(O)c1 | 99.9% [fluorescence artefact?] (active) | 100 |
| Clc1ccc(C(c2ccc(Cl)cc2)n2cc[n+](CC(OCc3ccc(Cl)cc3Cl)c3ccc(Cl)cc3Cl)c2)cc1 (stereo not given) | 59.5% [fluorescence artefact?] (active) | 52.6 |
| CCCN(CCC)CCc1ccc(O)c(O)c1 | -9.9% (inactive) | 5.4 |
| O=C(O)[C@@H]1CCN1 | -15.6% (inactive) | -3.72 |
| CCCN(CCC)[C@@H]1CCc2ccc(O)cc2C1 | -8.07% (inactive) | 3.7 |
| Fc1ccc(C(OCCN2CCN(CCCc3ccccc3)CC2)c2ccc(F)cc2)cc1 | -7.86% (inactive) | -2.51 |
